Growth data for eight compounds are collected here from PubChem BioAssay (NCI).

Among the test systems are NCI-H23 lung; NCI-H226 lung; NCI-H322M lung; HOP-62 NSCLC; NCI-H460 lung; HOP-92 NSCLC; NCI-H522 lung; A549/ATCC NSCLC; 786-0 renal; COLO 205 colon; DU-145 prostate; MALME-3M melanoma; MDA-MB-231 breast; RXF 393 renal; SF-268 CNS; SF-295 CNS; SF-539 CNS; UACC-257 melanoma; M14 melanoma; K-562 leukemia.
Assay in all cases: NCI-60 one-dose screen, 48 h (100 = growth as untreated, 0 = no growth, -100 = all killed)
Holding throughout (conditions): 10 µM unless noted

Compounds without any hit were thinned out: in the full panel of roughly 83,000, 20% have a hit.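 Percent growth is the endpoint: 0 to 100 indicates growth inhibition (40 means 60% inhibition), 0 means no net growth, and negative values indicate cell death.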 Values without a mark were called inactive. Activity calls are given as the source filed them. Rule for the calls: active = growth percent below 10; inactive = the rest.

With `COC(=O)CCCNS(=O)(=O)c1cc(C(=O)Nc2ccc(NC(=O)c3cc(S(=O)(=O)NCCCC(=O)OC)c(O)c(O)c3O)cc2)c(O)c(O)c1O`, the growth in the assay with NCI-H23 lung was 92.4%; in the assay on NCI-H226 lung, 98.4%; with NCI-H322M lung, 89.4%; with HOP-62 NSCLC, 98.5%; in the assay with NCI-H460 lung, 97.3%; in the assay on HOP-92 NSCLC it was 115%. In addition, the growth is 86.1% with NCI-H522 lung; 83.2% in the assay with A549/ATCC NSCLC; 112% in the assay with 786-0 renal; 114% in the assay on COLO 205 colon; 98.1% in the assay on DU-145 prostate; 105% with MALME-3M melanoma. Moreover, the growth in the assay on MDA-MB-231 breast was 94.7%; with RXF 393 renal, 107%; with SF-268 CNS, 91.9%; in the assay with SF-295 CNS it was 98.1%; in the assay on SF-539 CNS it was 102%; in the assay with UACC-257 melanoma it was 96.2%. Moreover, the growth in the assay with M14 melanoma was 98.3%.
Turning to `O=C(Nc1ccc(-n2cc(-c3ccncc3)c(-c3ccc(O)c(Cl)c3)n2)cc1)c1cc(C(F)(F)F)cc(C(F)(F)F)c1`, the growth was 82% in the assay with NCI-H23 lung; 93.7% in the assay with NCI-H226 lung; 75.2% with NCI-H322M lung; 81.2% in the assay with HOP-62 NSCLC; 45% with NCI-H460 lung; 6.71% (active) in the assay with HOP-92 NSCLC. Also, the growth in the assay with NCI-H522 lung was 62.8%; in the assay with A549/ATCC NSCLC, 54.8%; in the assay on 786-0 renal it was 53.1%; with DU-145 prostate, 65%; in the assay with K-562 leukemia, 36.7%; with MALME-3M melanoma, 77.7%. The growth in the assay on MDA-MB-231 breast was 21.3%; with RXF 393 renal, -21.1% (active); with SF-268 CNS it was 56%; in the assay on SF-295 CNS it was 31%; in the assay on SF-539 CNS, 57.7%; with UACC-257 melanoma, 77.1%. Besides, in the assay on M14 melanoma, the growth was 30.2%.
As for `C=C1C(=O)O[C@H]2[C@H]1CC/C(CNC(=O)/C1=C/CC[C@@]3(C)O[C@H]3[C@H]3OC(=O)C(=C)[C@@H]3CC1)=C\CC[C@@]1(C)O[C@@H]21`, the growth in the assay on NCI-H23 lung is 99.6%; in the assay on NCI-H226 lung, 92.4%; in the assay on NCI-H322M lung, 96%; with HOP-62 NSCLC, 93.8%; in the assay with NCI-H460 lung, 104%; in the assay with HOP-92 NSCLC it was 84.5%. The growth with NCI-H522 lung was -28.3% (active); in the assay with A549/ATCC NSCLC it was 91%; in the assay on 786-0 renal, 93.1%; in the assay on COLO 205 colon, 71.8%; with DU-145 prostate it was 105%; in the assay with MALME-3M melanoma it was 104%. Besides, the growth with MDA-MB-231 breast is 102%; in the assay on RXF 393 renal, 99.3%; in the assay with SF-268 CNS, 98.5%; in the assay with SF-295 CNS it was 97.6%; with SF-539 CNS it was 95.6%; with UACC-257 melanoma, 79.9%. Besides, in the assay with M14 melanoma, the growth is 95.2%.
Turning to `CCn1c(SCC(=O)c2ccc(Br)cc2)nnc1-c1cc2c([nH]c3ccccc32)c(-c2cccc(O)c2)n1`, the growth in the assay on NCI-H23 lung was 85.2%; in the assay with NCI-H226 lung, 94.4%; in the assay on NCI-H322M lung, 79.2%; in the assay on HOP-62 NSCLC, 67.6%; in the assay with NCI-H460 lung it was 68.1%; in the assay with HOP-92 NSCLC, 95.2%. Moreover, the growth with NCI-H522 lung is 49.2%; in the assay with A549/ATCC NSCLC, 41%; with 786-0 renal it was 32.9%; in the assay on COLO 205 colon it was 108%; with DU-145 prostate it was 85.3%; in the assay with MALME-3M melanoma, 64.6%. The growth is 75.4% in the assay with MDA-MB-231 breast; 1.81% (active) in the assay on RXF 393 renal; 72.5% with SF-268 CNS; 41.1% in the assay on SF-295 CNS; 60.9% with SF-539 CNS; 83.8% in the assay on UACC-257 melanoma. Besides, in the assay on M14 melanoma, the growth is 72.2%.
For the compound `Cc1cc(N2CCOCC2)nc(N(CCNc2ccnc3cc(Cl)ccc23)Cc2ccco2)n1`, the growth in the assay on NCI-H23 lung was 58%; in the assay on NCI-H226 lung it was 60.5%; with NCI-H322M lung, 41.8%; with HOP-62 NSCLC it was 36.5%; in the assay on NCI-H460 lung, 47.3%; in the assay on HOP-92 NSCLC, 46.7%. The growth in the assay on NCI-H522 lung is 13.9%; in the assay with A549/ATCC NSCLC it was 50.7%; in the assay with 786-0 renal it was 5.93% (active); with COLO 205 colon, -4.11% (active); in the assay on DU-145 prostate it was 53.4%; in the assay with MALME-3M melanoma, 62.8%. Further, the growth in the assay with MDA-MB-231 breast is 7.62% (active); in the assay with RXF 393 renal, 10.6%; in the assay with SF-268 CNS it was 71.8%; in the assay on SF-295 CNS, 6.25% (active); in the assay on SF-539 CNS, -31.8% (active); with UACC-257 melanoma, 49.8%. For the same compound, the growth in the assay on M14 melanoma was 39.5%.
For `O=C(CNc1cccnc1)Nc1ccc(C(=O)/C=C/c2ccc(Cl)cc2)cc1`, the growth with NCI-H23 lung is 91.7%; in the assay on NCI-H226 lung, 86.4%; in the assay with NCI-H322M lung, 95.9%; in the assay on HOP-62 NSCLC, 107%; with NCI-H460 lung, 93.5%; in the assay with HOP-92 NSCLC, 90.7%. The growth was 89.4% in the assay with NCI-H522 lung; 88.3% in the assay on A549/ATCC NSCLC; 105% in the assay with 786-0 renal; 106% in the assay on COLO 205 colon; 103% in the assay with DU-145 prostate; 89.3% in the assay on MALME-3M melanoma. Also, the growth in the assay with MDA-MB-231 breast was 77%; in the assay on RXF 393 renal it was 98.8%; in the assay on SF-268 CNS, 91.4%; in the assay on SF-295 CNS, 93.9%; in the assay with SF-539 CNS, 99.6%; with UACC-257 melanoma, 105%. Moreover, in the assay on M14 melanoma, the growth is 88.4%.
`c1coc(CSc2ncnc3nc[nH]c23)c1`: the growth is 103% in the assay on NCI-H23 lung; 101% in the assay with NCI-H226 lung; 125% with NCI-H322M lung; 99.7% in the assay on HOP-62 NSCLC; 111% with NCI-H460 lung; 57.8% in the assay on HOP-92 NSCLC. The growth in the assay with NCI-H522 lung was 80%; in the assay on A549/ATCC NSCLC it was 101%; in the assay on 786-0 renal, 97%; in the assay on COLO 205 colon, 113%; with DU-145 prostate it was 108%; in the assay on MALME-3M melanoma, 125%. Moreover, the growth was 115% in the assay with MDA-MB-231 breast; 91.1% with RXF 393 renal; 101% in the assay with SF-268 CNS; 142% in the assay on SF-295 CNS; 91.6% with SF-539 CNS; 97.3% with UACC-257 melanoma. The growth with M14 melanoma was 101%.
With `O=C(Nc1ccc(Cl)c(Cl)c1)Nc1ccc(Cl)c([N+](=O)[O-])c1`, the growth was -14.4% (active) with NCI-H23 lung; 1.2% (active) in the assay on NCI-H226 lung; 6.27% (active) with NCI-H322M lung; -3.52% (active) with HOP-62 NSCLC; 1.62% (active) in the assay on NCI-H460 lung; -23.2% (active) with HOP-92 NSCLC. The growth in the assay on NCI-H522 lung was -12.7% (active); with A549/ATCC NSCLC, 4.45% (active); in the assay with 786-0 renal it was 7.48% (active); in the assay with COLO 205 colon, -80% (active); in the assay on DU-145 prostate, 18%; with MALME-3M melanoma, -12.3% (active). Also, the growth was -62.6% (active) with MDA-MB-231 breast; -11.8% (active) with RXF 393 renal; 14.1% with SF-268 CNS; -26.6% (active) with SF-295 CNS; 8.74% (active) in the assay on SF-539 CNS; -8.5% (active) in the assay on UACC-257 melanoma. Further, the growth in the assay on M14 melanoma is 0.455% (active).
